# Experimental data as given in the supplement of paper PMC4466140.
# Tests used:
# Assay in all cases: SPOT peptide array binding signal intensity (averaged, normalized) (arbitrary units (background-subtracted, floor 0; scale differs between SH3 domains)); higher = stronger binding of the SH3 domain to the peptide
# AgAbp1 = target: AgAbp1
# In short: (§1)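 Binding signal refers to normalized, background-subtracted spot intensity averaged over replicates, expressed in arbitrary units that differ between domains. GST-fused SH3 domains from four yeast species were incubated at 10 μg/ml overnight at 4°C on cellulose membranes of synthetic 15-mer peptides with cysteines replaced by serines. Bound protein was detected with anti-GST antibody, an HRP anti-mouse secondary and luminol, and quantified with Genespotter.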
# AgBbc1 = target: AgBbc1
# In short: as §1
# AgBem1-D1 = target: AgBem1-D1
# In short: as §1
# AgBzz1-D1 = target: AgBzz1-D1
# In short: as §1
# AgBzz1-D2 = target: AgBzz1-D2
# In short: as §1
# AgCyk3 = target: AgCyk3
# In short: as §1
# AgFus1 = target: AgFus1
# In short: as §1
# AgHof1 = target: AgHof1
# In short: as §1
# AgHse1 = target: AgHse1
# In short: as §1
# AgLsb1 = target: AgLsb1
# In short: as §1
# AgLsb4 = target: AgLsb4
# In short: as §1
# AgMyo5 = target: AgMyo5
# In short: as §1
# AgNbp2 = target: AgNbp2
# In short: as §1
# AgRvs167 = target: AgRvs167
# In short: as §1
# AgSho1 = target: AgSho1
# In short: as §1
# AgSla1-D1-D2 = target: AgSla1-D1-D2
# In short: as §1
# AgSla1-D3 = target: AgSla1-D3
# In short: as §1
# CaAbp1-D1 = target: CaAbp1-D1
# In short: as §1
# CaAbp1-D2 = target: CaAbp1-D2
# In short: as §1
# CaBbc1 = target: CaBbc1
# In short: as §1
# CaBem1-D1 = target: CaBem1-D1
# In short: as §1
# CaBzz1-D1 = target: CaBzz1-D1
# In short: as §1
# CaBzz1-D2 = target: CaBzz1-D2
# In short: as §1
# CaCyk3 = target: CaCyk3
# In short: as §1
# CaFus1 = target: CaFus1
# In short: as §1
# CaHof1 = target: CaHof1
# In short: as §1
# CaHse1 = target: CaHse1
# In short: as §1
# CaLsb1 = target: CaLsb1
# In short: as §1
# CaLsb4 = target: CaLsb4
# In short: as §1
# CaMyo5 = target: CaMyo5
# In short: as §1
# CaNbp2 = target: CaNbp2
# In short: as §1
# CaRvs167 = target: CaRvs167
# In short: as §1
# CaRvs167-3 = target: CaRvs167-3
# In short: as §1
# CaSho1 = target: CaSho1
# In short: as §1
# CaSla1-D1-D2 = target: CaSla1-D1-D2
# In short: as §1
# CaSla1-D3 = target: CaSla1-D3
# In short: as §1
# ScAbp1 = target: ScAbp1
# In short: as §1
# ScBbc1 = target: ScBbc1
# In short: as §1
# ScBem1-D1 = target: ScBem1-D1
# In short: as §1
# ScBzz1-D1 = target: ScBzz1-D1
# In short: as §1
# ScBzz1-D2 = target: ScBzz1-D2
# In short: as §1
# ScCyk3 = target: ScCyk3
# In short: as §1
# ScFus1 = target: ScFus1
# In short: as §1
# ScHof1 = target: ScHof1
# In short: as §1
# ScHse1 = target: ScHse1
# In short: as §1
# ScLsb1 = target: ScLsb1
# In short: as §1
# ScLsb2 = target: ScLsb2
# In short: as §1
# ScLsb3 = target: ScLsb3
# In short: as §1
# ScLsb4 = target: ScLsb4
# In short: as §1
# ScMyo3 = target: ScMyo3
# In short: as §1
# ScMyo5 = target: ScMyo5
# In short: as §1
# ScNbp2 = target: ScNbp2
# In short: as §1
# ScPex13 = target: ScPex13
# In short: as §1
# ScRvs167 = target: ScRvs167
# In short: as §1
# ScSho1 = target: ScSho1
# In short: as §1
# ScSla1-D1-D2 = target: ScSla1-D1-D2
# In short: as §1
# ScSla1-D3 = target: ScSla1-D3
# In short: as §1
# SpAbp1-D1 = target: SpAbp1-D1
# In short: as §1
# SpBbc1 = target: SpBbc1
# In short: as §1
# SpBzz1-D1 = target: SpBzz1-D1
# In short: as §1
# SpBzz1-D2 = target: SpBzz1-D2
# In short: as §1
# SpCyk3 = target: SpCyk3
# In short: as §1
# SpHof1 = target: SpHof1
# In short: as §1
# SpHof1-2 = target: SpHof1-2
# In short: as §1
# SpHof1-3 = target: SpHof1-3
# In short: as §1
# SpHse1 = target: SpHse1
# In short: as §1
# SpLsb1 = target: SpLsb1
# In short: as §1
# SpLsb4 = target: SpLsb4
# In short: as §1
# SpMyo1 = target: SpMyo1
# In short: as §1
# SpNbp2 = target: SpNbp2
# In short: as §1
# SpPex13 = target: SpPex13
# In short: as §1
# SpRvs167 = target: SpRvs167
# In short: as §1
# SpSla1-D1-D2 = target: SpSla1-D1-D2
# In short: as §1
# SpSla1-D3 = target: SpSla1-D3
# In short: as §1
binder,measurement,setting,value
FTLPPPPPPPGLDEL,SPOT peptide array binding signal intensity,AgAbp1,≤ 0
same,SPOT peptide array binding signal intensity,AgBbc1,≤ 0
same,SPOT peptide array binding signal intensity,AgBem1-D1,≤ 0
same,SPOT peptide array binding signal intensity,AgBzz1-D1,≤ 0
same,SPOT peptide array binding signal intensity,AgBzz1-D2,3
same,SPOT peptide array binding signal intensity,AgCyk3,≤ 0
same,SPOT peptide array binding signal intensity,AgFus1,≤ 0
same,SPOT peptide array binding signal intensity,AgHof1,85.8
same,SPOT peptide array binding signal intensity,AgHse1,≤ 0
same,SPOT peptide array binding signal intensity,AgLsb1,≤ 0
same,SPOT peptide array binding signal intensity,AgLsb4,≤ 0
same,SPOT peptide array binding signal intensity,AgMyo5,1170
same,SPOT peptide array binding signal intensity,AgNbp2,≤ 0
same,SPOT peptide array binding signal intensity,AgRvs167,0.833
same,SPOT peptide array binding signal intensity,AgSho1,≤ 0
same,SPOT peptide array binding signal intensity,AgSla1-D1-D2,4
same,SPOT peptide array binding signal intensity,AgSla1-D3,≤ 0
same,SPOT peptide array binding signal intensity,CaAbp1-D1,≤ 0
same,SPOT peptide array binding signal intensity,CaAbp1-D2,≤ 0
same,SPOT peptide array binding signal intensity,CaBbc1,≤ 0
same,SPOT peptide array binding signal intensity,CaBem1-D1,≤ 0
same,SPOT peptide array binding signal intensity,CaBzz1-D1,491
same,SPOT peptide array binding signal intensity,CaBzz1-D2,23
same,SPOT peptide array binding signal intensity,CaCyk3,≤ 0
same,SPOT peptide array binding signal intensity,CaFus1,≤ 0
same,SPOT peptide array binding signal intensity,CaHof1,0.5
same,SPOT peptide array binding signal intensity,CaHse1,≤ 0
same,SPOT peptide array binding signal intensity,CaLsb1,≤ 0
same,SPOT peptide array binding signal intensity,CaLsb4,≤ 0
same,SPOT peptide array binding signal intensity,CaMyo5,33.8
same,SPOT peptide array binding signal intensity,CaNbp2,≤ 0
same,SPOT peptide array binding signal intensity,CaRvs167,≤ 0
same,SPOT peptide array binding signal intensity,CaRvs167-3,≤ 0
same,SPOT peptide array binding signal intensity,CaSho1,≤ 0
same,SPOT peptide array binding signal intensity,CaSla1-D1-D2,7
same,SPOT peptide array binding signal intensity,CaSla1-D3,≤ 0
same,SPOT peptide array binding signal intensity,ScAbp1,≤ 0
same,SPOT peptide array binding signal intensity,ScBbc1,2
same,SPOT peptide array binding signal intensity,ScBem1-D1,≤ 0
same,SPOT peptide array binding signal intensity,ScBzz1-D1,12
same,SPOT peptide array binding signal intensity,ScBzz1-D2,0.5
same,SPOT peptide array binding signal intensity,ScCyk3,≤ 0
same,SPOT peptide array binding signal intensity,ScFus1,≤ 0
same,SPOT peptide array binding signal intensity,ScHof1,204
same,SPOT peptide array binding signal intensity,ScHse1,≤ 0
same,SPOT peptide array binding signal intensity,ScLsb1,0.25
same,SPOT peptide array binding signal intensity,ScLsb2,≤ 0
same,SPOT peptide array binding signal intensity,ScLsb3,≤ 0
same,SPOT peptide array binding signal intensity,ScLsb4,≤ 0
same,SPOT peptide array binding signal intensity,ScMyo3,1360
same,SPOT peptide array binding signal intensity,ScMyo5,1880
same,SPOT peptide array binding signal intensity,ScNbp2,1
same,SPOT peptide array binding signal intensity,ScPex13,1
same,SPOT peptide array binding signal intensity,ScRvs167,≤ 0
same,SPOT peptide array binding signal intensity,ScSho1,≤ 0
same,SPOT peptide array binding signal intensity,ScSla1-D1-D2,4.5
same,SPOT peptide array binding signal intensity,ScSla1-D3,1.5
same,SPOT peptide array binding signal intensity,SpAbp1-D1,≤ 0
same,SPOT peptide array binding signal intensity,SpBbc1,≤ 0
same,SPOT peptide array binding signal intensity,SpBzz1-D1,1530
same,SPOT peptide array binding signal intensity,SpBzz1-D2,9.25
same,SPOT peptide array binding signal intensity,SpCyk3,≤ 0
same,SPOT peptide array binding signal intensity,SpHof1,2.5
same,SPOT peptide array binding signal intensity,SpHof1-2,1
same,SPOT peptide array binding signal intensity,SpHof1-3,5.75
same,SPOT peptide array binding signal intensity,SpHse1,≤ 0
same,SPOT peptide array binding signal intensity,SpLsb1,≤ 0
same,SPOT peptide array binding signal intensity,SpLsb4,≤ 0
same,SPOT peptide array binding signal intensity,SpMyo1,1110
same,SPOT peptide array binding signal intensity,SpNbp2,≤ 0
same,SPOT peptide array binding signal intensity,SpPex13,≤ 0
same,SPOT peptide array binding signal intensity,SpRvs167,16.7
same,SPOT peptide array binding signal intensity,SpSla1-D1-D2,≤ 0
same,SPOT peptide array binding signal intensity,SpSla1-D3,≤ 0
